From the supplement of paper PMC11624193, “Coupling cellular drug-target engagement to downstream pharmacology with CeTEAM” (Nature Communications, 2024)
Counter-ions that a name gives are not always drawn.

These compounds were tested against PARP1 L713F-nLuc biosensor (HCT116) (UniProt P09874) (assay: PARP1 L713F-nLuc/akaLuc ratio relative to DMSO control (biosensor stabilization) (fold change); higher = more PARP1 biosensor stabilization (target engagement / stabilizer), active = hit call of the paper). Conditions: stock concentration (mM; final µM = stock mM x 1): 10; 24 h;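 active = log2 fold change beyond 2 SD from the library mean after excluding viability outliers; inactive = within 2 SD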.
Chain of PARP1 L713F-nLuc biosensor (HCT116) (P09874 whole entry L713F, looked up): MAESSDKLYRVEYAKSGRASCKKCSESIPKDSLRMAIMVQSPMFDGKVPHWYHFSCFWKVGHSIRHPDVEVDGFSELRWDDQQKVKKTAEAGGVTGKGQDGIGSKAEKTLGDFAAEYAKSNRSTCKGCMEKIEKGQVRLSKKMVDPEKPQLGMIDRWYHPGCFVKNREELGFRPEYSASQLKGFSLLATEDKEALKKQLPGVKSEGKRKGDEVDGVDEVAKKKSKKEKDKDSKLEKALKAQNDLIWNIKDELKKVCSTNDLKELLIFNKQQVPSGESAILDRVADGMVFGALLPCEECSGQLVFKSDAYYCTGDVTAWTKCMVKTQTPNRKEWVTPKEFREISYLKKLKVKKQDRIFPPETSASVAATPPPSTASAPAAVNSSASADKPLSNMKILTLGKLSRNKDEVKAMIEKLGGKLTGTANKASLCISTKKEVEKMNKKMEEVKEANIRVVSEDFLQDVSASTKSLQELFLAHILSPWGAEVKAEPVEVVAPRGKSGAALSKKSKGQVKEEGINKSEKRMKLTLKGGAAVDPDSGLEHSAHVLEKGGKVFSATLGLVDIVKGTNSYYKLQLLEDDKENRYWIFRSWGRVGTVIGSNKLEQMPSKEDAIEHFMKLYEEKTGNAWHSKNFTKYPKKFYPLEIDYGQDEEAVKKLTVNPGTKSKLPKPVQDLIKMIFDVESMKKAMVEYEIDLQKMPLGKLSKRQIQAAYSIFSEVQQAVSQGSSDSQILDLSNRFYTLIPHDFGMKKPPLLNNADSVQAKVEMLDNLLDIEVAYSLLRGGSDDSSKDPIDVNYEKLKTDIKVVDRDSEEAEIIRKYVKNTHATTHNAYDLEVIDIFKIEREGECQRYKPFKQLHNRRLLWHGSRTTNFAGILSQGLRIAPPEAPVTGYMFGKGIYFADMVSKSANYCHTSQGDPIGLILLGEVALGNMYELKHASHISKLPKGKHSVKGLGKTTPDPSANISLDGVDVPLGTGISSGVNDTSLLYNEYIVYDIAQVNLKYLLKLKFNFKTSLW
In the case of `CC(C)(Oc1ccc(Cl)cc1)C(=O)Nc1ccc(OCc2ccc(C#N)cc2)cc1` [AMPK activator 4], the “PARP1 L713F-nLuc/akaLuc ratio” value is reported as 1.2 (inactive). For `Cc1c(Cn2c(C)nc3c(C(=O)O)cc(N4CCOCC4)cc32)cccc1C(F)(F)F`, the “PARP1 L713F-nLuc/akaLuc ratio” value was 1.38 (inactive). For `COc1cc2ncnc(Nc3ccc(F)c(Cl)c3)c2cc1OCCCN1CCOCC1` [Gefitinib (ZD1839)], the “PARP1 L713F-nLuc/akaLuc ratio” value was 1.04 (inactive). `CN1CCC(CNc2ccc3ncc(-c4cccc(OC(F)(F)F)c4)n3n2)CC1` was tested, and the “PARP1 L713F-nLuc/akaLuc ratio” value was 1.51 (inactive). For `CN(c1ccccc1)c1ccc2c(c1)CCC[C@H]2CNc1cnccc1C(=O)O`, the “PARP1 L713F-nLuc/akaLuc ratio” value was 0.387 (inactive). With `COc1cccc(-n2c(=O)[nH]c3cc(Cl)n(-c4ccc(-c5cccc(OC)c5O)cc4)c3c2=O)c1` the “PARP1 L713F-nLuc/akaLuc ratio” value was 0.814 (inactive). `N#Cc1cc2cc(CN3CCC(Nc4ncnc5sc(CC(F)(F)F)cc45)CC3)ccc2[nH]1` was tested, and the “PARP1 L713F-nLuc/akaLuc ratio” value was 1.05 (inactive). For `Cc1cc(Nc2cc(N3CCN(C)CC3)nc(Sc3ccc(NC(=O)C4CC4)cc3)n2)n[nH]1` [Tozasertib (VX-680, MK-0457)], the “PARP1 L713F-nLuc/akaLuc ratio” value was 0.821 (inactive). In the case of `Nc1ncc(-c2cnn(CCO)c2)c2scc(-c3ccc(NC(=O)Nc4cccc(F)c4)cc3)c12` [Ilorasertib (hydrochloride)], the “PARP1 L713F-nLuc/akaLuc ratio” value is reported as 0.906 (inactive). In the case of `CN(C)CCOc1ccc(/C(=C(/CCCl)c2ccccc2)c2ccccc2)cc1` [Toremifene Citrate], the “PARP1 L713F-nLuc/akaLuc ratio” value is reported as 0.791 (inactive). With `CN1CCN(c2ccc(Nc3ncc4cc(C#N)c(=O)n(C5CCCC5)c4n3)cc2)CC1` the “PARP1 L713F-nLuc/akaLuc ratio” value was 0.701 (inactive). For `COc1ccc(C(NC(=O)c2cnc(-c3cccnn3)[nH]c2=O)c2ccc(OC)cc2)cc1`, the “PARP1 L713F-nLuc/akaLuc ratio” value was 0.884 (inactive).
